# Experimental data: PubChem BioAssay (NCI)
# The panel holds about 83,000 compounds, 20% with a hit somewhere; the sample as a whole holds those more often.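 Testing used 96-well plates and a 48-hour single-concentration exposure. Example: -40 means 40% of the starting cells died.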 Values without a mark were called inactive. Calls of active or inactive are those of the source. The calls were made as follows: active = growth percent below 10; inactive = the rest.
# Tested on: MDA-MB-231 breast
# Experiment: NCI-60 one-dose screen, 48 h (100 = growth as untreated, 0 = no growth, -100 = all killed)
# Settings: 10 µM unless noted
row,SMILES,growth
1,COc1cc(C=O)ccc1OC1OC(COC(C)=O)C(OC(C)=O)C(OC(C)=O)C1OC(C)=O (centres undefined),101%
2,CC1=CCC(OC(=O)C(C)(O)CCC(O)(C(=O)OC2(C)C=CC(O)(C(C)C)CC2)C(C)C)(C(C)C)CC1 (centres undefined),100%
3,CC(=O)Nc1cccc(-c2ccc3c(c2)NC(=O)/C3=C\c2ccc[nH]2)c1,34.9%
4,CC(C)(C)c1ccc(NS(=O)(=O)c2ccc3nc(NC(=O)c4cnccn4)[nH]c3c2)cc1,50.5%
5,CC(C)(C)c1cc(/C=N/NC(=O)c2ccccc2NC(=O)c2cccs2)c(O)c(C(C)(C)C)c1,44.3%
6,C#CCNC(=O)[C@H](Cc1ccccc1)NC(=O)[C@]12CC[C@@H](C(=C)C)[C@@H]1[C@H]1CC[C@@H]3[C@@]4(C)CCC(=O)C(C)(C)[C@@H]4CC[C@@]3(C)[C@]1(C)CC2,79.1%
7,CCCCCCNC(=O)Oc1ccc(/C(=C(\C)c2ccccc2)c2ccc(OCCCN(C)C)cc2)cc1,82.7%
8,CC(=O)Nc1ccc(-c2ccc3c(c2)NC(=O)/C3=C\c2ccc[nH]2)cc1,80.7%
9,CCCCOc1ccc(/C=N/Nc2cc(C)nc3ccc(Br)cc23)cc1,48.5%
10,COc1cc(/C(C)=C(\c2ccc(Cl)cc2)c2ccc(OCCN(C)C)cc2)ccc1F,50.8%
11,O=C(/C=C/c1ccc(Cl)cc1)c1ccc(NC(=O)N2CCN(c3cc4c(cc3F)c(=O)c(C(=O)O)cn4C3CC3)CC2)cc1,93%
12,O=C(c1nc2ccccc2[nH]1)C1C(c2ccc(Cl)cc2)C2CC3CCCC[C@H]3N2[C@@]12C(=O)Nc1cc(Cl)ccc12 (some centres undefined),42.6%
13,O=C(NCCNc1nccc(-c2c(-c3cccc(F)c3)nc3sccn23)n1)c1ccc(Cl)cc1,65.5%
14,O=C(CCN1CCCC1)Nc1ccc2c(NCCCc3ccccc3)c3ccccc3nc2c1,-24.3% (active)
15,N#CC1=C(/N=C/c2ccccc2)Oc2c(ccc3ccccc23)C1c1ccc([N+](=O)[O-])cc1 (centres undefined),72.7%
16,Brc1ccc(Nc2csc(-c3ccccn3)n2)cc1,81.9%
17,COc1cc(/C(C)=C(\c2ccc(Cl)cc2)c2ccc(OCCN3CCCC3)cc2)ccc1F,56.4%

row,SMILES,growth
1,CC(=O)N1c2ccccc2NC2=C(C(=O)NC2(C)C)C1c1ccco1 (centres undefined),96.4%
2,CCOC(=O)CSc1nc2ccccc2c(=O)n1Cc1ccc(S(N)(=O)=O)cc1,101%
3,CCCCOc1ccc(/C(C)=N/Nc2cc(C)nc3ccc(Br)cc23)cc1,81.3%
4,COc1cc2c(c(O)c1Cl)C(=O)c1c(O)cc(C[C@H](C)O)cc1[C@H]2[C@H]1c2cc(C[C@H](C)O)cc(O)c2C(=O)c2c1cc(OC)c(Cl)c2O,-57.9% (active)
5,O=C(c1ccccc1)N1N=C(c2ccc(-n3ccc(C(F)(F)F)n3)c(F)c2)CC1c1ccc[nH]1 (centres undefined),99.5%
6,O=C(Nc1ccc(-c2ccc3c(c2)NC(=O)/C3=C\c2ccc[nH]2)cc1)NC1CC1,101%
7,O=c1ccc(-c2nc(N3CCOCC3)c3ccccc3n2)c[nH]1,88.4%
8,COc1cc(/C=C\C(=O)O)ccc1OCc1ccccc1,93.5%
9,COc1ccc(C(C)=O)c(OC)c1,102%
10,NC1=NN=C(N)C1=Cc1cc2ccccc2n2nnnc12,95.5%
11,C=C1C(=O)O[C@H]2[C@H]1CC/C(CNC(=O)/C=C/c1cccc(OC)c1)=C\CC[C@@]1(C)O[C@@H]21,7.34% (active)
12,CNC(=O)c1cc(Cn2nc(C)c(NC(=O)Nc3ccc(Cl)c(C(F)(F)F)c3)c2C)ccn1,91.8%
13,Cc1ccc(/C=N/NC(=O)CSc2nc3ccccc3c(=O)n2Cc2ccc(S(N)(=O)=O)cc2)cc1,89.7%
14,O=C(Cc1ccc(/C=C/C(=O)c2ncc[nH]2)cc1)Nc1ccc(Cl)cc1,22.3%
15,CCCOC(=O)N[C@H]1CCc2c(Cl)c(OC)c(OC)c(OC)c2-c2ccc(SC)c(=O)cc21,-16.7% (active)
16,O=S(=O)(NCCCNc1nccc(-c2c(-c3cccc(O)c3)nc3occn23)n1)c1ccc(Cl)cc1,61.8%
17,COc1cc2c(=O)n(CCN(C)C)c3c4cc5c(cc4ccc3c2cc1OC)OCO5,-21.6% (active)
